Measurements published in article PMC7862700, “An all-to-all approach to the identification of sequence-specific readers for epigenetic DNA modifications on cytosine”.

Experiments:
Test in all cases: DAPPL (digital affinity profiling via proximity ligation, sequencing); 10 mM Tris-HCl pH 7.5, 50 mM NaCl, 1 mM DTT, 4% glycerol, room temperature, 30 min; GST-TFs on glutathione beads, 16-mer random dsDNA library, 0.1% formaldehyde crosslink after washing; high values mean tight binding
FEV = molecular target: T1, FEV (Homo sapiens, UniProt Q99581 1-238); details: protein: recombinant; tags: N-terminal GST; dsDNA, one strand shown
T1 sequence: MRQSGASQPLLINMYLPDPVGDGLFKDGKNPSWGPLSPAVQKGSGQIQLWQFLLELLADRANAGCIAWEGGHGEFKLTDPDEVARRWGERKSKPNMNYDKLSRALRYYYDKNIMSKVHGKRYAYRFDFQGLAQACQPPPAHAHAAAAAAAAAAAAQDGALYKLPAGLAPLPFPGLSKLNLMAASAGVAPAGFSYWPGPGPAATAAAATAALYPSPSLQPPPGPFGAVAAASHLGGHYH
Method in brief: (§1)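 Pools were built from human transcription factors expressed in yeast as GST fusions, captured on glutathione beads and DNA-barcoded, along with a tag-only sample. Incubation with 200 nmole of a 16-mer random double-stranded DNA library lasted 30 min at room temperature in Tris/NaCl/DTT/glycerol buffer, and was followed by washing, 0.1% formaldehyde crosslinking, proximity ligation, PCR amplification and Illumina NextSeq500 sequencing. Binding signal is the quotient of each hexamer's read frequency for a factor and its frequency for the tag-only sample.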

ETV5 = ETV5 (Homo sapiens, UniProt P41161 1-510); details: protein: recombinant; tags: N-terminal GST; dsDNA, one strand shown
Method in brief: as §1

HSF1 = HSF1 (Homo sapiens, UniProt Q00613 1-529); details: protein: recombinant; tags: N-terminal GST; chain copies: 3; dsDNA, one strand shown
Method in brief: as §1

SPIC = molecular target: T2, SPIC (Homo sapiens, UniProt Q8N5J4 1-248); details: protein: recombinant; tags: N-terminal GST; dsDNA, one strand shown
T2 sequence: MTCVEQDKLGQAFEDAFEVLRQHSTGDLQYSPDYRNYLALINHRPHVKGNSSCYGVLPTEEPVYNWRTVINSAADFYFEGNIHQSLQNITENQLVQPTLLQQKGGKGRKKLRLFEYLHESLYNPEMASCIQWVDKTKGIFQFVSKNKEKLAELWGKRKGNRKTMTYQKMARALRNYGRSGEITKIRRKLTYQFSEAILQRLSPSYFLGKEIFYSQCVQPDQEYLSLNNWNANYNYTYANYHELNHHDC
Method in brief: as §1

ELF4 = ELF4 (Homo sapiens, UniProt Q99607 1-663); details: protein: recombinant; tags: N-terminal GST; dsDNA, one strand shown
Method in brief: as §1

ELK4 = molecular target: T3, ELK4 (Homo sapiens, UniProt P28324-2 1-405); details: protein: recombinant; tags: N-terminal GST; dsDNA, one strand shown
T3 sequence: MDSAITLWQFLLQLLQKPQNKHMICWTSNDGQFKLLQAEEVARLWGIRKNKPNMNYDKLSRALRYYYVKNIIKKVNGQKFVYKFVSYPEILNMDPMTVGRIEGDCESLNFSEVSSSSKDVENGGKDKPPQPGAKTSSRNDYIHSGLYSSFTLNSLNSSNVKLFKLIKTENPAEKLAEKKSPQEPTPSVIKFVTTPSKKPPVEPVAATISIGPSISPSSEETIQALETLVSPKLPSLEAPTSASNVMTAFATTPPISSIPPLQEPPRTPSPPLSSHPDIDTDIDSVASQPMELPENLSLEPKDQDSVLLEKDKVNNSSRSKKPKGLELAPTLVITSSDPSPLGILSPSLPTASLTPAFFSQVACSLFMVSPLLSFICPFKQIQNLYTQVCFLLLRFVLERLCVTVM
Method in brief: as §1

ETV2 = molecular target: T4, ETV2 (Homo sapiens, UniProt O00321 1-342); details: protein: recombinant; tags: N-terminal GST; dsDNA, one strand shown
T4 sequence: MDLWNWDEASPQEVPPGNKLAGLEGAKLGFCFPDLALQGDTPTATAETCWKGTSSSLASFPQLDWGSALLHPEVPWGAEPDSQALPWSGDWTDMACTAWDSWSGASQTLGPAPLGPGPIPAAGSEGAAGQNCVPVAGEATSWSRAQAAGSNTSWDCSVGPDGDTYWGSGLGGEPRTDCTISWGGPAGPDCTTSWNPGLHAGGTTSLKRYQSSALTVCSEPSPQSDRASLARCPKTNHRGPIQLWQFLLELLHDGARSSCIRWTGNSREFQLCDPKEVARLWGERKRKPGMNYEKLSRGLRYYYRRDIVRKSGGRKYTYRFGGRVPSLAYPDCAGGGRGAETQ
Method in brief: as §1

ELF3 = molecular target: T5, ELF3 (Homo sapiens, UniProt P78545 1-371); details: protein: recombinant; tags: N-terminal GST; dsDNA, one strand shown
T5 sequence: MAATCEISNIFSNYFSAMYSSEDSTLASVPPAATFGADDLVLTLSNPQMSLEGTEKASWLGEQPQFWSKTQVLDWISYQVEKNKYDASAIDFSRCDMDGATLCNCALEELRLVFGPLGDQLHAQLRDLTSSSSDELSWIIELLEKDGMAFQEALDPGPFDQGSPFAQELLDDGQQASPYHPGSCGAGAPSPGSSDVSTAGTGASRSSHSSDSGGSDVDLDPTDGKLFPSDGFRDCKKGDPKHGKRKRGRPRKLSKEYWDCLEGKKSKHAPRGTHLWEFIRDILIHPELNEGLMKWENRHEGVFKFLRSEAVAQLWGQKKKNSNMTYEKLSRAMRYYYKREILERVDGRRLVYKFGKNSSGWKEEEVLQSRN
Method in brief: as §1

CRX = CRX (Homo sapiens, UniProt O43186 1-299); details: protein: recombinant; tags: N-terminal GST; dsDNA, one strand shown
Method in brief: as §1

ETV1 = ETV1 (Homo sapiens, UniProt P50549 1-477); details: protein: recombinant; tags: N-terminal GST; dsDNA, one strand shown
Method in brief: as §1

ERF = molecular target: T6, ERF (Homo sapiens, UniProt P50548 1-548); details: protein: recombinant; tags: N-terminal GST; dsDNA, one strand shown
T6 sequence: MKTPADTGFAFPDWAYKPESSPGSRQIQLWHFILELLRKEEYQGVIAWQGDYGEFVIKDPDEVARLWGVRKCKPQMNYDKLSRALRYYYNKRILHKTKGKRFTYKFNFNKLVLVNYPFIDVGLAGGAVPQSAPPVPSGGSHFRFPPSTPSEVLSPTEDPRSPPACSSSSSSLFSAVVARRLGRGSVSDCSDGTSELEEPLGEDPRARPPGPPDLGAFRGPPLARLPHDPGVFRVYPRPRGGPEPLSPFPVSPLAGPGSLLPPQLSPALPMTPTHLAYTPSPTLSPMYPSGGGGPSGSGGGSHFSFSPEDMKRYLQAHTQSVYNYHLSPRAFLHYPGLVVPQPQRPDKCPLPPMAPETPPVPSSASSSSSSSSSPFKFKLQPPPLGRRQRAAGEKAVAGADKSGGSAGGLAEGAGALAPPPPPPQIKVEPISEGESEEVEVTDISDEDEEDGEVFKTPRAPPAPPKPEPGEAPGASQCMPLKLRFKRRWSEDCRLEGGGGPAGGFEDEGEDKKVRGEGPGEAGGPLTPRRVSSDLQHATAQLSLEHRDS
Method in brief: as §1

ETV3L = molecular target: T7, ETV3L (Homo sapiens, UniProt Q6ZN32 1-361); details: protein: recombinant; tags: N-terminal GST; dsDNA, one strand shown
T7 sequence: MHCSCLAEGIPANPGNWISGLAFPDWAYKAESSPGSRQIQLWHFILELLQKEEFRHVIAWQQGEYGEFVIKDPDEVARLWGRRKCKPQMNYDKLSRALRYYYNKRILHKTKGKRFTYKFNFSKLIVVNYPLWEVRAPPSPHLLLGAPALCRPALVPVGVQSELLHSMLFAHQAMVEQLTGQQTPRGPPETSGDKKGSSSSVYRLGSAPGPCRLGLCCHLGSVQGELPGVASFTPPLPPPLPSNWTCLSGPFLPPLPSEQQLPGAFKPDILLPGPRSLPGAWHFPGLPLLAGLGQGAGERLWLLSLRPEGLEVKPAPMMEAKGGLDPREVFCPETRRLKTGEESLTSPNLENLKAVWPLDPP
Method in brief: as §1

ETS2 = molecular target: T8, ETS2 (Homo sapiens, UniProt P15036 1-469); details: protein: recombinant; tags: N-terminal GST; dsDNA, one strand shown
T8 sequence: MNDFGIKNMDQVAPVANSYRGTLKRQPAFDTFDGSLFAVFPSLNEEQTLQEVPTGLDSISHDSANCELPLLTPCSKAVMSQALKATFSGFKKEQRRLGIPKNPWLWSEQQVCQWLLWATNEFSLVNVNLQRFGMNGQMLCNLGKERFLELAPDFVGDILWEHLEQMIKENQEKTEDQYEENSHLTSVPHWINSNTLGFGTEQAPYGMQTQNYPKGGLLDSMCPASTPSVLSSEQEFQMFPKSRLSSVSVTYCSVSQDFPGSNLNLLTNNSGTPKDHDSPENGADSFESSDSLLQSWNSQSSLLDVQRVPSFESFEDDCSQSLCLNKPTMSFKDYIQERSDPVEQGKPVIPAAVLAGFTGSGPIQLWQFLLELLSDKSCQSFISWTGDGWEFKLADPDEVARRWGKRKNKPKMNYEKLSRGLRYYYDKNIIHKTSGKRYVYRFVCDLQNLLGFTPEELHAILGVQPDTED
Method in brief: as §1

SPDEF = molecular target: T9, SPDEF (Homo sapiens, UniProt O95238 1-335); details: protein: recombinant; tags: N-terminal GST; dsDNA, one strand shown
T9 sequence: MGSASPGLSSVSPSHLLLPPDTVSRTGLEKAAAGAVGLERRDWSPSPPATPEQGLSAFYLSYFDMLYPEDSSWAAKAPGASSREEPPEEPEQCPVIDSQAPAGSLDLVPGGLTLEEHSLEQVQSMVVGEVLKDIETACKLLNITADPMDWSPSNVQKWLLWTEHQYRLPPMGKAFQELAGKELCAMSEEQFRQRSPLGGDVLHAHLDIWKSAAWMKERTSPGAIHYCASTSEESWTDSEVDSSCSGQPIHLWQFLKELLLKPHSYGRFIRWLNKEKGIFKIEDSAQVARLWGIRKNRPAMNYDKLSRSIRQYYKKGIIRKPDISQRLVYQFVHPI
Method in brief: as §1

ETV7 = molecular target: T10, ETV7 (Homo sapiens, UniProt Q9Y603 1-341); details: protein: recombinant; tags: N-terminal GST; dsDNA, one strand shown
T10 sequence: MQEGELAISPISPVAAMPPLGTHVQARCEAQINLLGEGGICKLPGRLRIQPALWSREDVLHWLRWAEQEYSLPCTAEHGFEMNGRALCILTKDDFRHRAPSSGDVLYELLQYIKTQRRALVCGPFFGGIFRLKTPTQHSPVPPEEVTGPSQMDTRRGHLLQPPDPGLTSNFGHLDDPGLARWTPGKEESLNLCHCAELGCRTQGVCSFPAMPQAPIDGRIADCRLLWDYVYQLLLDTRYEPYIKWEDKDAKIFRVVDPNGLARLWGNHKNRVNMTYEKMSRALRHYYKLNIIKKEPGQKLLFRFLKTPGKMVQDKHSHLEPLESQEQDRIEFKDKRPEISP
Method in brief: as §1

ELF5 = molecular target: T11, ELF5 (Homo sapiens, UniProt Q9UKW6-2 1-255); details: protein: recombinant; tags: N-terminal GST; dsDNA, one strand shown
T11 sequence: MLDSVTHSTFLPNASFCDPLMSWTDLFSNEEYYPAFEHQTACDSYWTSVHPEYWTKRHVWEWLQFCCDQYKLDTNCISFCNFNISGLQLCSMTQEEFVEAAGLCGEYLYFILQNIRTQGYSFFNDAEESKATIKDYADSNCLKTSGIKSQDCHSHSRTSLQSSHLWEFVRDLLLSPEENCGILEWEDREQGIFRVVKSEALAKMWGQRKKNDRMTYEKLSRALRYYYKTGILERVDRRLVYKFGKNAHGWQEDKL
Method in brief: as §1

ETV3 = molecular target: T12, ETV3 (Homo sapiens, UniProt P41162-2 1-143); details: protein: recombinant; tags: N-terminal GST; dsDNA, one strand shown
T12 sequence: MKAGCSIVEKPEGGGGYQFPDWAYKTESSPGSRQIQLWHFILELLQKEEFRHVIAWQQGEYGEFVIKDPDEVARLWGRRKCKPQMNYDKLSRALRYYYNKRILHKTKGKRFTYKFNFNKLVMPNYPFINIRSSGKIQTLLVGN
Method in brief: as §1

ETV6 = ETV6 (Homo sapiens, UniProt P41212 1-452); details: protein: recombinant; tags: N-terminal GST; dsDNA, one strand shown
Method in brief: as §1

Chain of ETV5 (P41161 whole entry): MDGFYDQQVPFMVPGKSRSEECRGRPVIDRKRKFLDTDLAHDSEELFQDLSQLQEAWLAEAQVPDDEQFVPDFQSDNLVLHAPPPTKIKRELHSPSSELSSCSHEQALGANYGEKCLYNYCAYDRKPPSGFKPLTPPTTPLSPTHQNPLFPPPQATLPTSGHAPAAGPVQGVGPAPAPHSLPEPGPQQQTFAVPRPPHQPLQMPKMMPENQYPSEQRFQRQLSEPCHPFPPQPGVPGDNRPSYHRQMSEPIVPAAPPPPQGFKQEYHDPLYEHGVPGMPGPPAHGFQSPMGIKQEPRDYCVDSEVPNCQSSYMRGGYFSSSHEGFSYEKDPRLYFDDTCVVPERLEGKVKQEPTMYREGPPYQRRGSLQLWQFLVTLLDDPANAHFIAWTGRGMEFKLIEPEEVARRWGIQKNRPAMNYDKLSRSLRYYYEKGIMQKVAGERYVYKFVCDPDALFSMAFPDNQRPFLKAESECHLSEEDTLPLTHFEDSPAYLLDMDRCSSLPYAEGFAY
Chain of ETV1 (P50549 whole entry): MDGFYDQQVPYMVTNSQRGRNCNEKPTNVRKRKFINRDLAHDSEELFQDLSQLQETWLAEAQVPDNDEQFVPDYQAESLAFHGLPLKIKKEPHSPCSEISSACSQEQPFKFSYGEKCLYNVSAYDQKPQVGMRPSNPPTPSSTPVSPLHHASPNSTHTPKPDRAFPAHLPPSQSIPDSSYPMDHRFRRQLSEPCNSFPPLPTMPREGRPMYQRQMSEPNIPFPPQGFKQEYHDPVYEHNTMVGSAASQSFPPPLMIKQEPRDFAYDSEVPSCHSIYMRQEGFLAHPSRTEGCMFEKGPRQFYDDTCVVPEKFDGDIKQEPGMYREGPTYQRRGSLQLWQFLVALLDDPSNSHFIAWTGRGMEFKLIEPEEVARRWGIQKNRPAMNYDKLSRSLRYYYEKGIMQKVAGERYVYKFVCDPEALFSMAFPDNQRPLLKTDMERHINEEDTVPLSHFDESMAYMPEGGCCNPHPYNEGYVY
Chain of CRX (O43186 whole entry): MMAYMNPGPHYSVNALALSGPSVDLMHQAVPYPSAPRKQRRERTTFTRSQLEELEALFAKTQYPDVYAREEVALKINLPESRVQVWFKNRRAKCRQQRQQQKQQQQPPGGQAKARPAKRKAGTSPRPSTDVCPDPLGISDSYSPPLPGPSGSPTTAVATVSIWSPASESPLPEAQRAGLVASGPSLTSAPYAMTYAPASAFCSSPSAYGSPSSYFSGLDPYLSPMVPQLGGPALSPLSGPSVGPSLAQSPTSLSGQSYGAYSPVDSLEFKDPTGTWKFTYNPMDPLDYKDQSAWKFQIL
Chain of ETV6 (P41212 whole entry): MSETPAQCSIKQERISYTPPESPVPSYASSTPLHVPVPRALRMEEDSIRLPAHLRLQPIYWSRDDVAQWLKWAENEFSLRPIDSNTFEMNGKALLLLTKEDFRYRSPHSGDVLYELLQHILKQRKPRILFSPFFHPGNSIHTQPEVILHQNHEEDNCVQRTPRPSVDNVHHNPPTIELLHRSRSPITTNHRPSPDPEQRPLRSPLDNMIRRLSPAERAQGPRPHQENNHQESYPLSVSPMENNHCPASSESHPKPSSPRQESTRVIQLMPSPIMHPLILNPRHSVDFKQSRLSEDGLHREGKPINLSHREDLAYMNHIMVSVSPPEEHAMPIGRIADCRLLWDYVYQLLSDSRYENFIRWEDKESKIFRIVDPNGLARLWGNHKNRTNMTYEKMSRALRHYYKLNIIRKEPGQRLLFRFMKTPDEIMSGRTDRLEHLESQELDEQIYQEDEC
Chain of HSF1 (Q00613 whole entry): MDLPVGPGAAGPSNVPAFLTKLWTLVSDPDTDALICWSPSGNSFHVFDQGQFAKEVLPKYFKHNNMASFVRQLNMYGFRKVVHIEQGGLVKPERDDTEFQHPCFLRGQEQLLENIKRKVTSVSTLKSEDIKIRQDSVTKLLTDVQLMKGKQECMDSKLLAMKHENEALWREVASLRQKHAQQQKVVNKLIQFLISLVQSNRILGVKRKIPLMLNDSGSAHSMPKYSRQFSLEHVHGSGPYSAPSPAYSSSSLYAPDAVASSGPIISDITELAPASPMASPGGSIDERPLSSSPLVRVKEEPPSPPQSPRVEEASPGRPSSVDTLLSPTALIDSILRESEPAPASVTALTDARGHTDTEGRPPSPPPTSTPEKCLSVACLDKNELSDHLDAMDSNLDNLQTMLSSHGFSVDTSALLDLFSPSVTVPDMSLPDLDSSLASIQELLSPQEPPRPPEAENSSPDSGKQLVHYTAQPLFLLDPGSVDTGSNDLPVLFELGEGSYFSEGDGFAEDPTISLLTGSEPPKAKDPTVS
Chain of ELF4 (Q99607 whole entry): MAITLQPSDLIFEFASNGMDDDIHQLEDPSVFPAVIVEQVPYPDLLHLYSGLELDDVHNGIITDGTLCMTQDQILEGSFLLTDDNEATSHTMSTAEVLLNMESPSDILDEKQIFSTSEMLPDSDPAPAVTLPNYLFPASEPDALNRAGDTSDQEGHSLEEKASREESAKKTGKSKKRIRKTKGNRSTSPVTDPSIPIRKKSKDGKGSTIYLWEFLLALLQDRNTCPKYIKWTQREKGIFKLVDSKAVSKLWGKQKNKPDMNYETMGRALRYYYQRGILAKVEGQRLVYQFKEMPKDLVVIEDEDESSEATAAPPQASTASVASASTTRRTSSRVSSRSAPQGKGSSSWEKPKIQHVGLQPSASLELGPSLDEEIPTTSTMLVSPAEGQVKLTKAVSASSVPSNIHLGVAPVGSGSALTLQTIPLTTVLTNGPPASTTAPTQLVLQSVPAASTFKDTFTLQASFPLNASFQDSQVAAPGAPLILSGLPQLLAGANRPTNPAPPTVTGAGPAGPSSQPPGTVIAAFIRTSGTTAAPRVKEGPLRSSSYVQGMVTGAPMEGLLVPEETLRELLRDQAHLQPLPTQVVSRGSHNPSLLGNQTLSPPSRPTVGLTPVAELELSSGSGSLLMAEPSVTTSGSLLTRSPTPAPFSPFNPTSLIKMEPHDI

TATTCA
binding signal (FEV): 1.28 fold enrichment (6-mer frequency, TF over GST control)
binding signal (ETV5): 1.33 fold enrichment (6-mer frequency, TF over GST control)
binding signal (HSF1): 1.32 fold enrichment (6-mer frequency, TF over GST control)
binding signal (SPIC): 1.47 fold enrichment (6-mer frequency, TF over GST control)
binding signal (ELF4): 1.29 fold enrichment (6-mer frequency, TF over GST control)
binding signal (ELK4): 1.33 fold enrichment (6-mer frequency, TF over GST control)
binding signal (ETV2): 1.35 fold enrichment (6-mer frequency, TF over GST control)
binding signal (ELF3): 1.31 fold enrichment (6-mer frequency, TF over GST control)
binding signal (CRX): 1.42 fold enrichment (6-mer frequency, TF over GST control)
binding signal (ETV1): 1.28 fold enrichment (6-mer frequency, TF over GST control)
binding signal (ERF): 1.36 fold enrichment (6-mer frequency, TF over GST control)
binding signal (ETV3L): 1.43 fold enrichment (6-mer frequency, TF over GST control)
binding signal (ETS2): 1.34 fold enrichment (6-mer frequency, TF over GST control)
binding signal (SPDEF): 1.28 fold enrichment (6-mer frequency, TF over GST control)
binding signal (ETV7): 1.23 fold enrichment (6-mer frequency, TF over GST control)
binding signal (ELF5): 1.24 fold enrichment (6-mer frequency, TF over GST control)
binding signal (ETV3): 1.23 fold enrichment (6-mer frequency, TF over GST control)
binding signal (ETV6): 1.3 fold enrichment (6-mer frequency, TF over GST control)
